94 molecules from PubChem BioAssay AID431 (Sanford-Burnham Center for Chemical Genomics, 2006) can be followed below.

Hit rate of the full screen: of about 63,000 compounds, about 1,100 (1.7%) were called active. The full list was thinned out, with actives kept by preference. Results with a measured potency or affinity are listed apart. Unmarked numbers belong to inactive results.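 How the source made its calls: active means compounds whose percent cytotoxicity in the single-dose primary screen, scaled between solvent and toxic-drug controls, exceeds 50; inactive means the rest.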

The nature of the assay: cytotoxicity in KRAS-transformed pancreatic duct cells, primary screen, cell-based, fluorescence, HTS (AID 431).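 Further: 0% = DMSO solvent wells and 100% = doxorubicin-treated wells.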 Conditions: HPDE-C7K KRASV12 cells, Alamar Blue viability, 48 h; at 10 µM; active compounds read high. For orientation: Alamar Blue is a resazurin reagent that responds to reducing activity.
Take `COCCCN1C(=O)c2[nH]nc(-c3cc(C)cc(C)c3O)c2C1c1ccc(O)c(OC)c1` (centres undefined): the cytotoxicity was 12%.
Then `CCOC(=O)C1CCN(C(c2cccnc2)c2c(NC(=O)c3ccco3)sc(C)c2C)CC1` (centres undefined), with 82.5% (active).
Next, `O=C(Nc1ccc2c(c1)OCO2)C(c1ccc(Cl)cc1)N1CCC2(CC1)OCCO2` (centres undefined): 5.8%.
Then `Cc1ccc(CNC(=O)C2C3C=CC(C3)C2C(=O)O)cc1` (centres undefined), with 1.9%; and `CCc1ccc(-c2nc(CN3CCCC(C(=O)NCCc4ccc(OC)c(OC)c4)C3)c(C)o2)cc1` (centres undefined), with 5.5%; and `CCCOC(=O)c1ccc(-c2c(C)noc2-c2ccc(OC)cc2O)o1`, with 1.5%.
Turning to `O=C(Nc1ccc2c(c1)OCCO2)c1ccc(Br)c(S(=O)(=O)N2CCOCC2)c1`, the cytotoxicity is -7.9%.
Then `OCCSc1nc(-c2cccnc2)nc2ccccc12`, with 2.2%.
Then `COc1ccccc1NC(=O)c1cc2n(n1)C(C(F)(F)F)CC(c1ccc3c(c1)OCO3)N2` (centres undefined), with 41.8%.
Take `CCn1nnnc1SCCSc1nnnn1CC`: the cytotoxicity was 9.6%.
Regarding `CCN(CC)CCNc1nc(-c2ccco2)c2c(c1C#N)CC(C)(C)OC2`, the cytotoxicity is -15.7%.
Next, `Cc1ccc(-n2c(SCC(=O)NCc3ccco3)nc3sc(C)c(C)c3c2=O)cc1`: -4%.
Then `Cc1ccccc1CS(=O)(=O)CCC(=O)N1CCN(c2ccc(N3CCOCC3)nn2)CC1`, with 3.2%; and `Nc1ccc(-c2nc3ccccc3[nH]2)cc1`, with -4.1%; and `CC(=O)C1=C(C)N=c2s/c(=C/c3ccc4c(c3)OCO4)c(=O)n2C1c1ccc(N(C)C)cc1` (centres undefined), with -0.2%.
Then `N/C(=N\c1nc2c(c(=O)[nH]1)CCCC2)Nc1ccccc1`, with 12.1%.
On to `COC(=O)C1=C(C)NC2=C(C(=O)c3ccccc32)C1c1ccc(-c2ccc(C(=O)O)cc2)o1` (centres undefined), for which the cytotoxicity is 62.8% (active).
Next, `O=C(Nc1cc(C(F)(F)F)ccc1N1CCOCC1)c1cccnc1`: 2.2%.
Next, `CCCCNC(=O)C1CCCN1C(=O)Nc1cccc(OC)c1` (centres undefined): -7.7%; `Cc1ccc(OCCN2CCN(C(=O)CCC(=O)Nc3nnc(C(C)C)s3)CC2)cc1`: 14.3%.
Regarding `CCc1cc2c(N3CCCCC3)ncnc2s1`, the cytotoxicity is -10.5%.
Then `Cc1nc2ccc(NC(=O)N3CCOCC3)cc2s1`, with -19.1%; and `C=CCNc1ncnc2c1ncn2C1OC(CO)C(O)C1O` (centres undefined), with 53.6% (active); and `CCN1CCN(c2ncc(C(=O)Nc3cc(Cl)c(OC)cc3OC)c3ccccc23)CC1`, with 11.7%.
Next, `CCCCn1c(SCC(=O)Nc2cc(C)on2)nc2ccsc2c1=O`: -1.8%; `CCC1CCCCN1CCNC(=O)C1CCN(S(=O)(=O)c2c(C)noc2C)CC1` (centres undefined): -6.9%; `Cc1nnc(SCCn2c(N3CCN(C)CC3)nc3c2c(=O)[nH]c(=O)n3C)s1`: -9.9%.
Then `CCOC(=O)Cn1c(C)c(C#N)c2ccccc21`, with 8.1%; and `CN1CCc2nc(SCC(=O)Nc3ccc(F)cc3)c(C#N)cc2C1`, with -5%.
As for `O=C(CC1SCCNC1=O)Nc1cc(Cl)cc(Cl)c1` (centres undefined), the cytotoxicity was -5.4%.
Next, `O=S(=O)(NCCO)c1cccc2cccnc12`: -9.3%.
As for `O=C(NCc1ccc2c(c1)OCO2)c1cnc2n(c1=O)CCS2`, the cytotoxicity is 11.4%.
Then `COC(=O)C1=C(C)N=C2SCCC(=O)N2C1c1cccs1` (centres undefined), with 12.3%; and `O=c1cc(CN2CCN(c3ccc(F)cc3)CC2)nc2sccn12`, with -7.8%.
Then `C/C(=C\C(=O)c1ccc(C)cc1)Nc1cccc(O)c1`, with -15.4%; and `COc1cc2cc(C)c(SCC(=O)N3CCOCC3)nc2cc1OC`, with -9.8%; and `CCN1CCN(c2c(Cl)cccc2NC(=O)c2ccc(Br)o2)CC1`, with 10%.
Then `O=C(c1ccc(COc2ccc(Cl)cc2)o1)N1CCN(Cc2ccc3c(c2)OCO3)CC1`, with 94.8% (active); and `CSc1nnc(-c2sc3cc(Cl)ccc3c2Cl)n1C`, with -20.3%; and `Cn1c(SCC(=O)NCc2cccs2)nnc1-c1cccs1`, with -2.7%.
`c1ccc(-c2oc3ncnc(NCCN4CCOCC4)c3c2-c2ccccc2)cc1`: the cytotoxicity was 42%.
Next, `Nc1cc(N)nc(SCCOc2ccccc2F)n1`: -15.6%; `O=C(NCCCN1CCCCCC1)c1ccc(CS(=O)(=O)Cc2ccccc2F)o1`: -3%; `COCCNC(=O)c1ccccc1-c1ccccc1C(=O)O`: 7.4%.
Then `Cc1ccccc1S(=O)(=O)Cc1ccc(C(=O)N2CCN(c3cccc(C)c3C)CC2)o1`, with 73.9% (active).
Next, `O=C1CC(c2ccccc2)n2nc(N3C(=O)CCC3=O)nc2N1` (centres undefined): 2.8%; `COC(=O)Cc1cc(=O)n(-c2nc3ccccc3[nH]2)[nH]1`: 4.2%; `O=C(O)COc1ccc(C(=O)Cc2ccc3c(c2)OCCCO3)c(O)c1`: -4.8%.
On to `COc1ccc(-c2nnc(NC(=O)c3ccc(S(=O)(=O)N4CCCc5ccccc54)cc3)o2)cc1`, for which the cytotoxicity was 49.3%.
Then `CCn1c2ccccc2c2cc(Nc3cc(C)nc4ncnn34)ccc21`, with 74.4% (active).
With `Oc1cccc2ccc(Nc3ccccn3)nc12`, the cytotoxicity is 124% (active).
For `Clc1ccc(C2=Nn3c(nnc3-c3n[nH]c4c3CCC4)SC2)cc1Cl`, the cytotoxicity was 71.9% (active).
Next, `N#CC1=C(N)C(C#N)(C#N)[C@H](c2ccoc2)[C@H]2CN(Cc3ccccc3)CC=C12`: 81.4% (active).
Then `Cc1cc(N2C(=O)C(O)=C(C(=O)c3ccco3)C2c2cccnc2)no1` (centres undefined), with -10.4%.
For the molecule `Cc1ccccc1NS(=O)(=O)c1ccc2[nH]cc(C(=O)NCCCN3CCOCC3)c(=O)c2c1`, the cytotoxicity was 3.9%.
Then `Cc1nc(Sc2nnnn2-c2ccccc2)c(C#N)c(C)c1C`, with -8%; and `c1ccc(CSc2nnc(-c3c[nH]c4ccccc34)o2)cc1`, with 1.1%.
Regarding `COC(=O)c1c(F)c(F)c(N2CCOCC2)c(F)c1F`, the cytotoxicity was -3.4%.
Next, `COc1cccc(C2=Nn3c(nnc3-c3ccccc3O)SC2)c1`: -11.6%; `CCSc1nnc(NC(=O)C(Cc2ccccc2)n2cccc2)s1` (centres undefined): -0.8%.
In the case of `CS(=O)(=O)c1ccc2nc(NC(=O)c3cccs3)sc2c1`, the cytotoxicity is 3%.
Next, `O=C(CCC(=O)N(c1ccccc1)C(C(=O)NC1CCCC1)c1ccncc1)Nc1cccnc1` (centres undefined): -0.5%.
Next, `O=C(CSc1nnc(-c2ccco2)c(-c2ccco2)n1)Nc1ccccc1`: 1.2%.
Then `CCOc1ccc2[nH]c(=O)c(CN(Cc3ccco3)C(=O)c3cccc(F)c3)cc2c1`, with 82% (active).
Consider `CCOc1cc(C2c3c(n[nH]c3C)C(=O)N2c2ccc(Br)cc2)ccc1O` (centres undefined), for which the cytotoxicity is 21.7%.
In the case of `O=C(c1cccnc1)N1CCC(c2nc3ccccc3[nH]2)CC1`, the cytotoxicity was -11.8%.
As to `CCCCn1c(SCC(=O)Nc2nc(C)cs2)nnc1-c1cccnc1`, the cytotoxicity is 2.9%.
Then `CN(C)C=Nc1ncc2c([nH]c3ccccc32)c1C#N`, with 19.8%.
Then `CC1(C)CC(=O)c2cnn(-c3nc4ccccc4[nH]3)c2C1`, with -19%; and `CCc1ccc2c(COC(=O)c3n[nH]c4ccccc34)cc(=O)oc2c1`, with 17.5%; and `COC(=O)c1ccc(NS(=O)(=O)c2ccc(OC)cc2)cc1`, with -10.3%.
Regarding `Cc1ccc2c(c1)c1ncnc(N3CCN(c4ccccc4)CC3)c1n2C`, the cytotoxicity was 9.4%.
On to `N#Cc1c(-c2ccco2)nc(SCC(=O)Nc2cccc(Cl)c2)[nH]c1=O`, for which the cytotoxicity was 17.5%.
Then `COC(=O)c1sc(Nc2ccccc2)nc1C`, with 0.2%; and `Cc1ccc(S(=O)(=O)NC(C)C(=O)NC2CCCCCC2)cc1` (centres undefined), with 1%.
Next, `CCN(CC)S(=O)(=O)c1ccc2oc(C(=O)N3CCCCCC3)c(C)c2c1`: 7.8%.
Next, `N#Cc1ccsc1NC(=O)CSc1ncn[nH]1`: -18.4%; `Cc1sc2ncnc(SCc3ccco3)c2c1C`: -15.5%; `Oc1ccc(CN2CCN(Cc3ccccc3)CC2)c2cccnc12`: 6.1%.
As to `O=C(Nc1ccccc1C(=O)N1CCN(Cc2ccccc2)CC1)c1ccccn1`, the cytotoxicity was 8.7%.
Then `Cc1cc(C)c2c(CN3CCN(C/C=C/c4ccccc4)CC3)cc(=O)oc2c1`, with 72.7% (active).
Take `O=C(O)CCCNc1cc(N2CCC3(CC2)OCCO3)c2noc3c2c1C(=O)c1ccccc1-3`: the cytotoxicity was 40.2%.
Regarding `COc1ccc(-c2cn3cccnc3n2)cc1NC(=O)c1ccc(Br)o1`, the cytotoxicity was 8.3%.
Next, `COc1cccc(C2=CC(c3cccc(OC)c3OC(F)F)n3nnnc3N2)c1` (centres undefined): -13.8%; `Cc1ccc2[nH]c3c(N4CCN(Cc5ccc6c(c5)OCO6)CC4)ncnc3c2c1`: 34.4%.
In the case of `Cc1ccc(-c2nnc3n2N=C(c2ccccc2)CS3)cc1`, the cytotoxicity is -2.4%.
Then `CC1(C)Cc2c(c(N3CCOCC3)nc3sc(C(=O)N4CCCCC4)c(N)c23)CO1`, with -5.9%; and `COc1ccc2nc3c(cc2c1)c(NC(=O)c1cccs1)nn3CC(C)C`, with 52.8% (active); and `COc1ccc(-n2cnnc2SCC(=O)N(C)C2CCS(=O)(=O)C2)cc1` (centres undefined), with 3.5%.
Then `O=C(NCC12CC3CC(CC(C3)C1)C2)c1nc2ncccn2n1`, with 7.1%.
For `O=C(Cc1cn2ccsc2n1)Nc1nc2c(s1)CN(Cc1ccccc1)CC2`, the cytotoxicity is -6.3%.
Then `COC(=O)Cn1cnc2c(C#N)c3n(c2c1=O)CCCCC3`, with -14.2%; and `Cc1ccc2nc(-c3ccccn3)cc(C(=O)N3CCN(c4ncccn4)CC3)c2c1`, with 13.2%; and `COc1cc2[nH]c(=O)n(CCCCCC(=O)N3CCN(c4ccccc4)CC3)c(=O)c2cc1OC`, with 15.8%.
